{"source": "the supplement of paper PMC4466140", "experiment_in_all_cases": "SPOT peptide array binding signal intensity (averaged, normalized) (arbitrary units (background-subtracted, floor 0; scale differs between SH3 domains)); higher = stronger binding of the SH3 domain to the peptide", "key": {"[1]": {"target": "AgAbp1", "in_short": "(§1)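 SH3 domains from four yeast species were expressed as GST fusions in E. coli BL21(DE3) and purified on glutathione Sepharose. Each was incubated at 10 μg/ml overnight at 4°C in TBS-based blocking buffer on cellulose membranes bearing synthetic 15-mer peptides, in which serines replaced cysteines. Bound protein was detected with anti-GST antibody, an HRP anti-mouse secondary and luminol, then imaged and quantified with Genespotter. The binding signal is the normalized, background-subtracted spot intensity averaged over replicates, in arbitrary units that are not the same from one domain to another.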"}, "[2]": {"target": "AgBbc1", "in_short": "as §1"}, "[3]": {"target": "AgBem1-D1", "in_short": "as §1"}, "[4]": {"target": "AgBzz1-D1", "in_short": "as §1"}, "[5]": {"target": "AgBzz1-D2", "in_short": "as §1"}, "[6]": {"target": "AgCyk3", "in_short": "as §1"}, "[7]": {"target": "AgFus1", "in_short": "as §1"}, "[8]": {"target": "AgHof1", "in_short": "as §1"}, "[9]": {"target": "AgHse1", "in_short": "as §1"}, "[10]": {"target": "AgLsb1", "in_short": "as §1"}, "[11]": {"target": "AgLsb4", "in_short": "as §1"}, "[12]": {"target": "AgMyo5", "in_short": "as §1"}, "[13]": {"target": "AgNbp2", "in_short": "as §1"}, "[14]": {"target": "AgRvs167", "in_short": "as §1"}, "[15]": {"target": "AgSho1", "in_short": "as §1"}, "[16]": {"target": "AgSla1-D1-D2", "in_short": "as §1"}, "[17]": {"target": "AgSla1-D3", "in_short": "as §1"}, "[18]": {"target": "CaAbp1-D1", "in_short": "as §1"}, "[19]": {"target": "CaAbp1-D2", "in_short": "as §1"}, "[20]": {"target": "CaBbc1", "in_short": "as §1"}, "[21]": {"target": "CaBem1-D1", "in_short": "as §1"}, "[22]": {"target": "CaBzz1-D1", "in_short": "as §1"}, "[23]": {"target": "CaBzz1-D2", "in_short": "as §1"}, "[24]": {"target": "CaCyk3", "in_short": "as §1"}, "[25]": {"target": "CaFus1", "in_short": "as §1"}, "[26]": {"target": "CaHof1", "in_short": "as §1"}, "[27]": {"target": "CaHse1", "in_short": "as §1"}, "[28]": {"target": "CaLsb1", "in_short": "as §1"}, "[29]": {"target": "CaLsb4", "in_short": "as §1"}, "[30]": {"target": "CaMyo5", "in_short": "as §1"}, "[31]": {"target": "CaNbp2", "in_short": "as §1"}, "[32]": {"target": "CaRvs167", "in_short": "as §1"}, "[33]": {"target": "CaRvs167-3", "in_short": "as §1"}, "[34]": {"target": "CaSho1", "in_short": "as §1"}, "[35]": {"target": "CaSla1-D1-D2", "in_short": "as §1"}, "[36]": {"target": "CaSla1-D3", "in_short": "as §1"}, "[37]": {"target": "ScAbp1", "in_short": "as §1"}, "[38]": {"target": "ScBbc1", "in_short": "as §1"}, "[39]": {"target": "ScBem1-D1", "in_short": "as §1"}, "[40]": {"target": "ScBzz1-D1", "in_short": "as §1"}, "[41]": {"target": "ScBzz1-D2", "in_short": "as §1"}, "[42]": {"target": "ScCyk3", "in_short": "as §1"}, "[43]": {"target": "ScFus1", "in_short": "as §1"}, "[44]": {"target": "ScHof1", "in_short": "as §1"}, "[45]": {"target": "ScHse1", "in_short": "as §1"}, "[46]": {"target": "ScLsb1", "in_short": "as §1"}, "[47]": {"target": "ScLsb2", "in_short": "as §1"}, "[48]": {"target": "ScLsb3", "in_short": "as §1"}, "[49]": {"target": "ScLsb4", "in_short": "as §1"}, "[50]": {"target": "ScMyo3", "in_short": "as §1"}, "[51]": {"target": "ScMyo5", "in_short": "as §1"}, "[52]": {"target": "ScNbp2", "in_short": "as §1"}, "[53]": {"target": "ScPex13", "in_short": "as §1"}, "[54]": {"target": "ScRvs167", "in_short": "as §1"}, "[55]": {"target": "ScSho1", "in_short": "as §1"}, "[56]": {"target": "ScSla1-D1-D2", "in_short": "as §1"}, "[57]": {"target": "ScSla1-D3", "in_short": "as §1"}, "[58]": {"target": "SpAbp1-D1", "in_short": "as §1"}, "[59]": {"target": "SpBbc1", "in_short": "as §1"}, "[60]": {"target": "SpBzz1-D1", "in_short": "as §1"}, "[61]": {"target": "SpBzz1-D2", "in_short": "as §1"}, "[62]": {"target": "SpCyk3", "in_short": "as §1"}, "[63]": {"target": "SpHof1", "in_short": "as §1"}, "[64]": {"target": "SpHof1-2", "in_short": "as §1"}, "[65]": {"target": "SpHof1-3", "in_short": "as §1"}, "[66]": {"target": "SpHse1", "in_short": "as §1"}, "[67]": {"target": "SpLsb1", "in_short": "as §1"}, "[68]": {"target": "SpLsb4", "in_short": "as §1"}, "[69]": {"target": "SpMyo1", "in_short": "as §1"}, "[70]": {"target": "SpNbp2", "in_short": "as §1"}, "[71]": {"target": "SpPex13", "in_short": "as §1"}, "[72]": {"target": "SpRvs167", "in_short": "as §1"}, "[73]": {"target": "SpSla1-D1-D2", "in_short": "as §1"}, "[74]": {"target": "SpSla1-D3", "in_short": "as §1"}}, "data": [{"binder": "TKPTPPPKPSHLKPK", "values": [{"measurement": "SPOT peptide array binding signal intensity", "setting": "[1]", "value": 784}, {"measurement": "SPOT peptide array binding signal intensity", "setting": "[2]", "value": 125}, {"measurement": "SPOT peptide array binding signal intensity", "setting": "[3]", "value": "≤ 0"}, {"measurement": "SPOT peptide array binding signal intensity", "setting": "[4]", "value": 150}, {"measurement": "SPOT peptide array binding signal intensity", "setting": "[5]", "value": 13}, {"measurement": "SPOT peptide array binding signal intensity", "setting": "[6]", "value": 0.5}, {"measurement": "SPOT peptide array binding signal intensity", "setting": "[7]", "value": "≤ 0"}, {"measurement": "SPOT peptide array binding signal intensity", "setting": "[8]", "value": 3.5}, {"measurement": "SPOT peptide array binding signal intensity", "setting": "[9]", "value": 18}, {"measurement": "SPOT peptide array binding signal intensity", "setting": "[10]", "value": 0.5}, {"measurement": "SPOT peptide array binding signal intensity", "setting": "[11]", "value": "≤ 0"}, {"measurement": "SPOT peptide array binding signal intensity", "setting": "[12]", "value": "≤ 0"}, {"measurement": "SPOT peptide array binding signal intensity", "setting": "[13]", "value": "≤ 0"}, {"measurement": "SPOT peptide array binding signal intensity", "setting": "[14]", "value": 2.67}, {"measurement": "SPOT peptide array binding signal intensity", "setting": "[15]", "value": 72}, {"measurement": "SPOT peptide array binding signal intensity", "setting": "[16]", "value": "≤ 0"}, {"measurement": "SPOT peptide array binding signal intensity", "setting": "[17]", "value": "≤ 0"}, {"measurement": "SPOT peptide array binding signal intensity", "setting": "[18]", "value": 655}, {"measurement": "SPOT peptide array binding signal intensity", "setting": "[19]", "value": 1210}, {"measurement": "SPOT peptide array binding signal intensity", "setting": "[20]", "value": 159}, {"measurement": "SPOT peptide array binding signal intensity", "setting": "[21]", "value": "≤ 0"}, {"measurement": "SPOT peptide array binding signal intensity", "setting": "[22]", "value": 1030}, {"measurement": "SPOT peptide array binding signal intensity", "setting": "[23]", "value": 357}, {"measurement": "SPOT peptide array binding signal intensity", "setting": "[24]", "value": "≤ 0"}, {"measurement": "SPOT peptide array binding signal intensity", "setting": "[25]", "value": "≤ 0"}, {"measurement": "SPOT peptide array binding signal intensity", "setting": "[26]", "value": 1.5}, {"measurement": "SPOT peptide array binding signal intensity", "setting": "[27]", "value": 5.75}, {"measurement": "SPOT peptide array binding signal intensity", "setting": "[28]", "value": 0.5}, {"measurement": "SPOT peptide array binding signal intensity", "setting": "[29]", "value": "≤ 0"}, {"measurement": "SPOT peptide array binding signal intensity", "setting": "[30]", "value": 1}, {"measurement": "SPOT peptide array binding signal intensity", "setting": "[31]", "value": "≤ 0"}, {"measurement": "SPOT peptide array binding signal intensity", "setting": "[32]", "value": 4}, {"measurement": "SPOT peptide array binding signal intensity", "setting": "[33]", "value": 6}, {"measurement": "SPOT peptide array binding signal intensity", "setting": "[34]", "value": 44.5}, {"measurement": "SPOT peptide array binding signal intensity", "setting": "[35]", "value": 9.5}, {"measurement": "SPOT peptide array binding signal intensity", "setting": "[36]", "value": 0.5}, {"measurement": "SPOT peptide array binding signal intensity", "setting": "[37]", "value": 1010}, {"measurement": "SPOT peptide array binding signal intensity", "setting": "[38]", "value": "≤ 0"}, {"measurement": "SPOT peptide array binding signal intensity", "setting": "[39]", "value": 1.5}, {"measurement": "SPOT peptide array binding signal intensity", "setting": "[40]", "value": 4}, {"measurement": "SPOT peptide array binding signal intensity", "setting": "[41]", "value": 59.5}, {"measurement": "SPOT peptide array binding signal intensity", "setting": "[42]", "value": "≤ 0"}, {"measurement": "SPOT peptide array binding signal intensity", "setting": "[43]", "value": 7.5}, {"measurement": "SPOT peptide array binding signal intensity", "setting": "[44]", "value": 2}, {"measurement": "SPOT peptide array binding signal intensity", "setting": "[45]", "value": 4}, {"measurement": "SPOT peptide array binding signal intensity", "setting": "[46]", "value": 0.5}, {"measurement": "SPOT peptide array binding signal intensity", "setting": "[47]", "value": "≤ 0"}, {"measurement": "SPOT peptide array binding signal intensity", "setting": "[48]", "value": 1800}, {"measurement": "SPOT peptide array binding signal intensity", "setting": "[49]", "value": "≤ 0"}, {"measurement": "SPOT peptide array binding signal intensity", "setting": "[50]", "value": 0.5}, {"measurement": "SPOT peptide array binding signal intensity", "setting": "[51]", "value": "≤ 0"}, {"measurement": "SPOT peptide array binding signal intensity", "setting": "[52]", "value": 13}, {"measurement": "SPOT peptide array binding signal intensity", "setting": "[53]", "value": 981}, {"measurement": "SPOT peptide array binding signal intensity", "setting": "[54]", "value": 4.17}, {"measurement": "SPOT peptide array binding signal intensity", "setting": "[55]", "value": 1320}, {"measurement": "SPOT peptide array binding signal intensity", "setting": "[56]", "value": 11}, {"measurement": "SPOT peptide array binding signal intensity", "setting": "[57]", "value": 1.75}, {"measurement": "SPOT peptide array binding signal intensity", "setting": "[58]", "value": 481}, {"measurement": "SPOT peptide array binding signal intensity", "setting": "[59]", "value": 0.5}, {"measurement": "SPOT peptide array binding signal intensity", "setting": "[60]", "value": 344}, {"measurement": "SPOT peptide array binding signal intensity", "setting": "[61]", "value": "≤ 0"}, {"measurement": "SPOT peptide array binding signal intensity", "setting": "[62]", "value": "≤ 0"}, {"measurement": "SPOT peptide array binding signal intensity", "setting": "[63]", "value": 2}, {"measurement": "SPOT peptide array binding signal intensity", "setting": "[64]", "value": "≤ 0"}, {"measurement": "SPOT peptide array binding signal intensity", "setting": "[65]", "value": 64}, {"measurement": "SPOT peptide array binding signal intensity", "setting": "[66]", "value": 9.25}, {"measurement": "SPOT peptide array binding signal intensity", "setting": "[67]", "value": 251}, {"measurement": "SPOT peptide array binding signal intensity", "setting": "[68]", "value": 43.5}, {"measurement": "SPOT peptide array binding signal intensity", "setting": "[69]", "value": "≤ 0"}, {"measurement": "SPOT peptide array binding signal intensity", "setting": "[70]", "value": 2.5}, {"measurement": "SPOT peptide array binding signal intensity", "setting": "[71]", "value": 7}, {"measurement": "SPOT peptide array binding signal intensity", "setting": "[72]", "value": 142}, {"measurement": "SPOT peptide array binding signal intensity", "setting": "[73]", "value": "≤ 0"}, {"measurement": "SPOT peptide array binding signal intensity", "setting": "[74]", "value": 2.5}]}]}
